Potency data for twelve compounds are collected here from PubChem BioAssay (Tox21).

The nature of assay [1]: Nuclear factor erythroid 2-related factor 2/antioxidant responsive element (Nrf2/ARE) small molecule agonists: qHTS cell viability counter screen in human keratinocytes (AID 1919968; active = well fitted curve in the direction sought with a large enough effect in the repeat runs; an effect the other way counts as inactive or inconclusive; note: nearly all actives have a fitted effect of over 55% in size; note: potency is the fitted concentration of half-maximal effect). A digest of the protocol: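 In human HaCaT keratinocytes stably expressing an ARE-driven luciferase, compound exposure lasted 23 h at 37 C under 5% CO2. Viable cells are quantified with a protease-based fluorogenic reagent (CellTiter-Fluor) read 1 h after addition.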
(In general: In qHTS, concentration-response curves come from the screen itself.)

In assay [2] the target is Gonadotropin-releasing hormone receptor (Homo sapiens) (UniProt P30968). As to the kind of experiment: Human gonadotropin-releasing hormone receptor (GnRHR) small molecule agonists, calcium flux assay in GnRHR-HEK293 cells (AID 1920063). Note: nearly all actives have a fitted effect of over 35% in size. A digest of the protocol:
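Intracellular calcium rise is the read-out: engineered human GnRHR HEK293 cells, dye-loaded, are exposed to DMSO-dissolved compounds and fluorescence at Ex/Em 480/540 is tracked for 3 min.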

The nature of assay [3]: G protein-coupled receptor (GPCR) small molecule agonists, calcium flux assay: HEK293 wild type cell line counter screen (AID 1920065). A digest of the protocol: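 Fluorescence intensity signals activation. After overnight (18 h) culture and a 1 h calcium dye load at 37 C, compounds are added by pin tool and the plate read at 480/540 nm for 3 min in 1 s steps.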
(Calcium flux is commonly read through the fluorescence of an indicator in the cells.)

Assay [4] can be described thus: p53 small molecule agonists, cell-based qHTS assay with human liver microsomes: qHTS cell viability counter screen (AID 1963579). Note: nearly all actives have a fitted effect of over 45% in size. The procedure, abridged: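 After the 460/530 nm beta-lactamase read, CellTiter-Glo was added to the same wells and luminescence measured after 30 min at room temperature, giving viability of p53RE-bla cells treated 16 h with compounds plus microsomes and NADPH.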

Assay [5] in a line: p53 small molecule agonists, cell-based qHTS assay with rat liver microsomes: qHTS cell viability counter screen (AID 1963580). Note: nearly all actives have a fitted effect of over 45% in size. The procedure, abridged:
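Luminescent ATP readout (CellTiter-Glo, 30 min at room temperature) reports viability of p53RE-bla HCT-116 cells after 16 h at 37 C with test compounds under metabolic activation by rat liver microsomes and NADPH at 0.5 mg/mL final each.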

The target in assay [6] is 5-hydroxytryptamine receptor 2A (Homo sapiens) (UniProt P28223). As to the kind of experiment: 5-hydroxytryptamine receptor 2A (HTR2A) small molecule agonists, cell-based qHTS assay (AID 1963587). Note: nearly all actives have a fitted effect of over 30% in size. Note: potency is the fitted concentration of half-maximal effect. The procedure, abridged:
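HTR2A-CHO cells, plated 18 h at 37 C/5% CO2, dye-loaded 1 h at 37 C; compounds in DMSO added by pin tool (agonist mode). Intracellular calcium flux read as kinetic fluorescence on FDSS over 2 min at 1 s intervals.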

Assay [7] deals with Muscarinic acetylcholine receptor M1 (Homo sapiens) (UniProt P11229). Description: Cholinergic receptor muscarinic 1 (CHRM1) small molecule agonists, cell-based qHTS assay (AID 1963589). Note: nearly all actives have a fitted effect of over 35% in size. A digest of the protocol:
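Fluorescent calcium dye reports M1 activation in stably transfected CHO cells. Compounds, 15 concentrations, added after 1 h dye loading at 37 C; kinetic reading at 1 sec intervals.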

Assay [8] has as its target Beta-2 adrenergic receptor (Homo sapiens) (UniProt P07550). Description: Adrenergic beta2 receptor (ADRB2) small molecule antagonists, cell-based qHTS assay (AID 1963592). Note: series mostly up to about 92 µM; nearly all actives have a fitted effect of over 50% in size. A digest of the protocol:
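Assay format: CHO-ADRB2 cells, 18-20hr seeding at 37C/5% CO2, then compound plus 1nM isoproterenol agonist mix for 0.5hr RT. Homogeneous time-resolved fluorescence cAMP detection after 1hr, expressed as 665/615 nm ratio.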

Assay [9] deals with D(2) dopamine receptor (Homo sapiens) (UniProt P14416). Description: Dopamine D2 receptor (DRD2) small molecule agonists, cell-based qHTS assay (AID 1963594). Note: nearly all actives have a fitted effect of over 35% in size. The procedure, abridged:
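HEK293 cells stably expressing DRD2 were cultured 24 h at 37 C, then given Ro20-1724 (0.1 mM final) and compounds for 10 min at room temperature. NKH477 (200nM) was then added for 30 min. cAMP was read by HTRF.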

Assay [10] has the same target. As to the kind of experiment: Dopamine D2 receptor (DRD2) small molecule antagonists, cell-based qHTS assay (AID 1963595; active = well fitted inhibition curve with a large enough effect in the signal ratio in the repeat runs, with a control signal flat; the % refers to the signal ratio). The procedure, abridged:
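Stable D2 receptor HEK293 line, 24 h after seeding. Compound preincubated 10 min, then quinpirole (12 nM) with forskolin analogue NKH477 (200 nM), 30 min, room temperature. Detection by time-resolved FRET of cAMP.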

Assay [11] in a line: p53 small molecule agonists, cell-based qHTS assay with human liver microsomes (AID 1963577).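 Note: p53 response element beta-lactamase reporter cells with liver microsomes plus NADPH.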 The procedure, abridged: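 Steps: plate p53RE-bla cells, incubate 5 h at 37 C; add compound in DMSO; add microsomes (0.5 mg/mL final) and NADPH (0.5 mg/mL final); incubate 16 h at 37 C; add LiveBLAzer, 2 h RT; read fluorescence.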
A short description of assay [12]: p53 small molecule agonists, cell-based qHTS assay with rat liver microsomes (AID 1963578). The procedure, abridged:
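Metabolic activation is supplied by rat liver microsomes with NADPH (each 0.5 mg/mL final). p53RE-bla cells incubate with compound 16 h at 37 C; reporter activity is measured by LiveBLAzer fluorescence.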

Assay [13] in a line: cAMP Responsive Elements (CRE) small molecule agonists, cell-based qHTS assay (AID 1963590). A digest of the protocol: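 Compound exposure lasted 3 h at 37 C/5% CO2 in CRE-bla HEK 293T cells grown in assay medium with 10% dialyzed FBS and 25 mM HEPES. Reporter signal came from LiveBLAzer B/G FRET substrate, 2 h, room temperature.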
The target in assay [14] is Beta-2 adrenergic receptor (Homo sapiens) (UniProt P07550). As to the kind of experiment: Adrenergic beta2 receptor (ADRB2) small molecule agonists, cell-based qHTS assay (AID 1963593).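 Note: CHO cells stably overexpressing human ADRB2.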 A digest of the protocol:
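CHO cells stably over-expressing ADRB2 were plated overnight at 37C, then dosed with compounds plus a stimulation mix containing 100uM IBMX and 25uM Ro-20-1724 for 0.5hr at room temperature. cAMP was measured by HTRF competition, 1hr.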

Assay [15] deals with 5-hydroxytryptamine receptor 2A (Homo sapiens) (UniProt P28223). As to the kind of experiment: 5-hydroxytryptamine receptor 2A (HTR2A) small molecule antagonists, cell-based qHTS assay (AID 1963586). Note: nearly all actives have a fitted effect of over 45% in size. The procedure, abridged:
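CHO cells stably expressing human HTR2A were plated for 18 h at 37 C, then loaded with calcium dye for 1 h. Compounds were preincubated 5 min at room temperature before DOI (4 nM solution) was added. Kinetic fluorescence was read for 3 min.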

In assay [16] the target is Muscarinic acetylcholine receptor M1 (Homo sapiens) (UniProt P11229). As to the kind of experiment: Cholinergic receptor muscarinic 1 (CHRM1) small molecule antagonists, cell-based qHTS assay (AID 1963588). Note: nearly all actives have a fitted effect of over 40% in size. The procedure, abridged:
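Compounds were tested at 15 concentrations in three independent runs. Dye-loaded CHRM1-CHO cells were exposed 5 min at room temperature before stimulation by acetylcholine added at 50nM. Intracellular calcium was read kinetically on FDSS for 3 min.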

Assay [17] can be described thus: p53 small molecule agonists, cell-based qHTS assay: qHTS cell viability counter screen (AID 1963581). Note: nearly all actives have a fitted effect of over 45% in size. The procedure, abridged: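 Luminescence from CellTiter-Glo, reflecting ATP content, serves as the cytotoxicity measure; it is taken after the 2 h reporter substrate step in HCT-116 p53RE-bla cells dosed for 16 h at 37 C.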
Assay [18] can be described thus: p53 small molecule agonists, cell-based qHTS assay (AID 1963582; active = well fitted activation curve with a large enough effect in the signal ratio in the repeat runs, not every such curve was filed as active; the % refers to the signal ratio). The procedure, abridged: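 After plating, p53RE-bla cells sat 5 h in the incubator; compounds or DMSO vehicle were pinned in; a 16 h incubation at 37 C followed; FRET substrate was added and, 2 h later at RT, fluorescence was measured.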
Assay [19] in a line: cAMP Responsive Elements (CRE) small molecule antagonists, cell-based qHTS assay (AID 1963591; active = well fitted inhibition curve with a large enough effect in the signal ratio in the repeat runs, not every such curve was filed as active; the % refers to the signal ratio). The procedure, abridged:
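Stimulation used NKH477 at a final 0.25 uM for 3 h in compound-treated CRE-bla HEK293T cells, seeded 18 h beforehand. Reporter activity was measured with LiveBLAzer B/G FRET substrate after 2 h at room temperature.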

Assay [20] deals with KiSS-1 receptor (Homo sapiens) (UniProt Q969F8). Description: Human kisspeptin (KISS1R) small molecule agonists, calcium flux assay in KISS1R-HEK293 cells (AID 1920064; active = well fitted curve in the direction sought with a large enough effect in the repeat runs; an effect the other way counts as inactive or inconclusive). The procedure, abridged: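 Concentration-response testing used 15 concentrations in triplicate on human KISS1R-expressing HEK293 cells. Calcium-dependent fluorescence (Ex/Em 480/540) was followed kinetically for 3 min after compound transfer.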
Chain of KiSS-1 receptor (Homo sapiens) (Q969F8 whole entry, looked up): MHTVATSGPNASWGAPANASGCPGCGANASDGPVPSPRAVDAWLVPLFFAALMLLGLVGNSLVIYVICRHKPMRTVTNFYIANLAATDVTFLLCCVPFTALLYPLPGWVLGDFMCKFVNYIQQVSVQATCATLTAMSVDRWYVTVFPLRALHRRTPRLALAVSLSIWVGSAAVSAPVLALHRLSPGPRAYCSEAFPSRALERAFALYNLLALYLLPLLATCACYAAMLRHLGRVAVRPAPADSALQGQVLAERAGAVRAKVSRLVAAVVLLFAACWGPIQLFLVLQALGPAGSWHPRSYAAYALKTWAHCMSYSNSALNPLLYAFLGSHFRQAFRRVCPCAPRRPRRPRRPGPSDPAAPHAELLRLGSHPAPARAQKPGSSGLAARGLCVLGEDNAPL

Results filed as inconclusive are left out. Active and inactive are the calls of the source. Unless noted, calls come from the whole dose curve.

Chain of Beta-2 adrenergic receptor (Homo sapiens) (P07550 whole entry, looked up): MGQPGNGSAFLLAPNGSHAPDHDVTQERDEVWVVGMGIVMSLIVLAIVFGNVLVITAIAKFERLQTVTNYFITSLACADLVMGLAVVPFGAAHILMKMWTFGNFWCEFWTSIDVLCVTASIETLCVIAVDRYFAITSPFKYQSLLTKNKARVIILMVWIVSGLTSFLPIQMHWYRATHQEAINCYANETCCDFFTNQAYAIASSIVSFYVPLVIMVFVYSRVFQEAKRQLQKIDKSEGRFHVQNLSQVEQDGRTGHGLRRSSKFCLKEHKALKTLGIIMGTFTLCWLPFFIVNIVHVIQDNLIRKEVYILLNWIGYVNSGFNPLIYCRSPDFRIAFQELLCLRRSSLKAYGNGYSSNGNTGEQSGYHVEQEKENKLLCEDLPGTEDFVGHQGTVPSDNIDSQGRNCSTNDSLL
Chain of 5-hydroxytryptamine receptor 2A (Homo sapiens) (P28223 whole entry, looked up): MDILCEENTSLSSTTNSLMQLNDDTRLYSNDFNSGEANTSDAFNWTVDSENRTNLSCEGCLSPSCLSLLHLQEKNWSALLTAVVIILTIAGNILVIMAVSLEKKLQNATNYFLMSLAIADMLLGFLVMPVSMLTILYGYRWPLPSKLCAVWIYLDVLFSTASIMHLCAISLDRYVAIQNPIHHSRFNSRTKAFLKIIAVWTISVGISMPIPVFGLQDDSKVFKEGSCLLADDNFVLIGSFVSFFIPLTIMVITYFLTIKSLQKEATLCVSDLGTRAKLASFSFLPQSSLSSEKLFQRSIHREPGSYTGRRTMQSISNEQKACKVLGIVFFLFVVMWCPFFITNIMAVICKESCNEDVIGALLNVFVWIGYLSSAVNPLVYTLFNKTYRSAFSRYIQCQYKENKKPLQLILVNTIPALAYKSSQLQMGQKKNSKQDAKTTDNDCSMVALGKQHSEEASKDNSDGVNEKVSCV
Chain of D(2) dopamine receptor (Homo sapiens) (P14416 whole entry, looked up): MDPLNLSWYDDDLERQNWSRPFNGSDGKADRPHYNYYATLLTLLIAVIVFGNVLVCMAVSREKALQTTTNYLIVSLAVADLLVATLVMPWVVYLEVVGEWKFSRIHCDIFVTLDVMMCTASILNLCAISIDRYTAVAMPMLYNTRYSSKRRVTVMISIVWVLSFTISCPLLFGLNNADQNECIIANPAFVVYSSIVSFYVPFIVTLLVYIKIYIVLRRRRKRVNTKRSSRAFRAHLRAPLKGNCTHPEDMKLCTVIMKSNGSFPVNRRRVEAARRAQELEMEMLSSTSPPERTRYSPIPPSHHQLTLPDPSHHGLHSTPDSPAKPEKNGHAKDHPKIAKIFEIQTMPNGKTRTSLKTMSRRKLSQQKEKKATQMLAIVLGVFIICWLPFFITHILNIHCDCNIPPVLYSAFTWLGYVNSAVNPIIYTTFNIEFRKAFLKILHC
Chain of Gonadotropin-releasing hormone receptor (Homo sapiens) (P30968 whole entry, looked up): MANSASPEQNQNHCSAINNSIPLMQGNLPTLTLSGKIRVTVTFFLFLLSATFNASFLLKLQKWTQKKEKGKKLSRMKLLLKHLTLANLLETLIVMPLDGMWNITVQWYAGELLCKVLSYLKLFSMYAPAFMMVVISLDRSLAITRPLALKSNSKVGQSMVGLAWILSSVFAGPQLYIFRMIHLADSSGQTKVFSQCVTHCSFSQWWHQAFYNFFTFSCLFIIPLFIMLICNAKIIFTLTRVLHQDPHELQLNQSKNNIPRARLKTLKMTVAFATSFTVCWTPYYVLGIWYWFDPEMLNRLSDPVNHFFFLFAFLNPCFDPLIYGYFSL
Chain of Muscarinic acetylcholine receptor M1 (Homo sapiens) (P11229 whole entry, looked up): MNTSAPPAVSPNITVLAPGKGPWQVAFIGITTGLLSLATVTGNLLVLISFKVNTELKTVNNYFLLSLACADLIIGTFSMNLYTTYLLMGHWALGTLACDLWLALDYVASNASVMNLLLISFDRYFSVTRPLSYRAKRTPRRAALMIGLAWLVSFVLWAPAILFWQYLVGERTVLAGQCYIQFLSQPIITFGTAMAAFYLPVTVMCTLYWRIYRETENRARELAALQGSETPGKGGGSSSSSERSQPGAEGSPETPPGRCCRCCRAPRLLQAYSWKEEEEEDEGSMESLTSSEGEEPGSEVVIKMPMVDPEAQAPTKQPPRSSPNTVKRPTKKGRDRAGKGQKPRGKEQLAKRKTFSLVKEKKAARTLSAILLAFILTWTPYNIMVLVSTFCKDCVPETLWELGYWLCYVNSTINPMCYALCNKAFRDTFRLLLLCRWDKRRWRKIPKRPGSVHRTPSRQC

`CC(=O)OCC(=O)[C@H]1CC[C@H]2[C@@H]3CCC4=CC(=O)CC[C@]4(C)[C@H]3CC[C@]12C`: the Potency result in assay [1], in assay [2], in assay [3], in assay [4], in assay [5] and in assay [6] was “inactive” throughout. Further, the Potency result in assay [7], in assay [8], in assay [9] and in [10] was “inactive” throughout.
As to `CO[C@@H]1[C@@H](OC)[C@H](C)[C@@](O)(CC(=O)O)O[C@H]1[C@H](C)[C@H]1O[C@@]2(CC[C@@](C)([C@H]3CC[C@@](C)([C@@H]4O[C@@H]([C@H]5O[C@](C)(O)[C@H](C)C[C@@H]5C)C[C@@H]4OC4C[C@H](OC)[C@@H](OC)[C@H](C)O4)O3)O2)C[C@H](O)[C@H]1C` (some centres not stated), in [1], the Potency is 0.237 µM (active). Further, the Potency entry in assay [2], in assay [3], in assay [11], in assay [12], in assay [5] and in assay [13] was “inactive” in each case. In addition, the Potency entry in [8], in [14], in assay [9] and in [10] was “inactive” in each case.
`NC(=O)N(O)[C@@H]1COc2cc(OCc3ccccc3)ccc21`: the Potency entry in [1], in assay [2], in assay [3], in assay [4], in [5] and in [15] was “inactive” throughout. Further, the Potency entry in assay [16], in [7], in assay [8] and in assay [14] was “inactive” in each case.
With `CC(C)=CCCC(C)CCOC=O` (configuration not stated), the Potency result in assay [1], in assay [2], in assay [3], in assay [11], in [12] and in assay [4] was “inactive” throughout. The Potency result in [5], in assay [17], in [18], in assay [15], in assay [6] and in assay [16] was “inactive” in each case. Besides, the Potency entry in assay [7], in assay [13], in assay [19], in assay [14], in assay [9] and in [10] was “inactive” each time.
Consider `C[C@]12C(=O)OC(=O)[C@H]1[C@H]1C=C[C@@H]2C1`, for which the Potency result in assay [1], in [2], in [3], in [11], in [12] and in assay [4] was “inactive” each time. In addition, the Potency result in assay [5], in [17], in [18], in assay [15], in assay [6] and in assay [16] was “inactive” throughout. For the same compound, the Potency entry in assay [13], in assay [19], in assay [8], in [9] and in assay [10] was “inactive” throughout.
In the case of `CCN(CC)CC(=O)Nc1c(C)cccc1C`, the Potency result in assay [1], in assay [2], in assay [3], in assay [17], in assay [18] and in assay [13] was “inactive” throughout. For the same compound, the Potency entry in [19], in assay [8], in [14] and in assay [9] was “inactive” throughout.
On to `CCC(Cl)CCC(Cl)C(Cl)CC(Cl)C(Cl)C(Cl)CCl` (configuration not stated), for which the Potency entry in [1], in assay [20], in assay [3], in [11], in assay [12] and in assay [4] was “inactive” in each case. Besides, the Potency result in assay [17], in assay [18], in assay [15], in assay [6], in assay [16] and in assay [7] was “inactive” each time. In addition, the Potency result in assay [13], in [19], in [8], in assay [9] and in [10] was “inactive” throughout.
Consider `CCCC(=O)OC(C)(C)Cc1ccccc1`, for which the Potency entry in [1], in assay [20], in [11], in assay [12], in [4] and in assay [17] was “inactive” throughout. In addition, the Potency result in [18], in assay [6], in [16], in [7], in assay [13] and in assay [19] was “inactive” throughout. Besides, the Potency result in assay [8], in assay [14], in assay [9] and in assay [10] was “inactive” in each case.
Take `C=CC(C)=CCC=C(C)C`: the Potency entry in assay [1], in assay [20], in assay [11], in assay [12], in assay [4] and in assay [5] was “inactive” throughout. Besides, the Potency result in assay [17], in [18], in [15], in assay [6], in assay [7] and in assay [13] was “inactive” each time. Also, the Potency entry in assay [8], in assay [14], in assay [9] and in [10] was “inactive” throughout.
As to `C[C@H](CCC(=O)O)[C@H]1CC[C@H]2[C@@H]3[C@H](O)C[C@@H]4C[C@H](O)CC[C@]4(C)[C@H]3CC[C@]12C`, the Potency entry in assay [1], in assay [20], in assay [3], in [11], in assay [12] and in assay [5] was “inactive” in each case. Further, the Potency entry in assay [17], in assay [18], in assay [16], in assay [8], in [9] and in assay [10] was “inactive” each time.
As for `NCc1cccc(C2CCN(C(=O)c3ccc(C#Cc4ccccc4F)o3)CC2)c1`, the Potency in [1] was 54.5 µM (active); in [6], 21.9 µM (active). For the same compound, the Potency result in assay [20], in assay [3], in assay [12], in assay [4] and in assay [7] was “inactive” each time.
In the case of `Cc1ccc(C(C)(C)C)c(O)c1`, the Potency entry in assay [1], in assay [20], in assay [3], in [11], in [12] and in [5] was “inactive” in each case. Also, the Potency entry in assay [17], in assay [18], in [15], in assay [7], in [8] and in assay [9] was “inactive” in each case. For the same compound, the Potency entry in [10] was “inactive”.
